Bioassay records from PubChem BioAssay.
Insulin prom inh: TRM-6 insulin promoter activity inhibition. TRM-6 cells (human fetal islet line), insulin promoter-eGFP reporter, imaging; reporter expression induced with tamoxifen. inhibition, % at 2 µM. 130,000 tested, 0.9% active. AID 1273;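 active = inhibition above the mean plus 3 SD, with well images judged a real hit on visual review, cut at about 60% in these data, passing the limit was not always enough; inconclusive = inhibition over the cutoff but images rejected on review; inactive = inhibition not above the cutoff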
ROMK mod: modulates human ROMK potassium channel activity; Tet-inducible ROMK, thallium flux fluorescence; actives lie on both sides; B-score at 10 µM; 130,000 tested, 2% active;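 active = signal ratio slope over the read window, or its plate-corrected B-score, at least 3 SD from the plate mean, either direction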;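 also: B-score of the F/F0 ratio slope over 7 to 12 s after thallium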
Target sequence (P48048 whole entry, looked up): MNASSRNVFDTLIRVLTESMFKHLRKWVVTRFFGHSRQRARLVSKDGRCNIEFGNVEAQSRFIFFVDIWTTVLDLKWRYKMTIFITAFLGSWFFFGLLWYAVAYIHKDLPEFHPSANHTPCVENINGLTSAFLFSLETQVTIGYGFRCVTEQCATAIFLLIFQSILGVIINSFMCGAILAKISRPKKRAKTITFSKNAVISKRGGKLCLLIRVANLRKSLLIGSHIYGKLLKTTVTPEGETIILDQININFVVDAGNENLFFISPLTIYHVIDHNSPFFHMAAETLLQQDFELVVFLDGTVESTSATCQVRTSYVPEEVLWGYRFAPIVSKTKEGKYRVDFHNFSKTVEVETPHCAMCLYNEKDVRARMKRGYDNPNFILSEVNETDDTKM
HSV augment: increases HSV replication in cells; HSV replication augmentation in cells, fold increase; maximum fold increase; 220,000 tested, 0.005% active; AID 1956; in the data active = maximum fold increase above about 1.5; inconclusive = no clear call, values can overlap the other calls; tested in PC3 cells
Tb hexokinase: blocks Trypanosoma brucei hexokinase 1 activity; inhibition, % at 10 µM; 220,000 tested, 0.11% active; AID 1430; recombinant TbHK1, G6PDH-coupled NADH A340;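 active = inhibition of 50% or more in the single-dose primary screen; inactive = inhibition below 50%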
Ins promoter up: MIN6 insulin promoter up-regulation. z-score at 5 µM. 190,000 tested, 0.3% active. MIN6 insulin promoter-GFP reporter, high-content imaging; stronger effect = higher value;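 active = z-score above 3 at 5 µM with at least 500 cells counted in the well; inconclusive = wells under 500 cells, flagged as cytotoxic or low count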
ROMK retest: retested hit modulating human ROMK potassium channel. shares compounds with ROMK mod. ROMK thallium flux, fluorescence ratio; stronger effect = lower value. normalized thallium flux (F/F0 slope) at 10 µM. 3,000 tested, 54% active;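 active = Flux at 10 µM at least 3 SD below or above vehicle control mean in one or both replicates; inconclusive = no clear call, values can overlap the other calls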
* marks the source's active call; other numbers are inactive results; i = inactive; ? = inconclusive; . = no result shown. Many of the other results were omitted from the sample, so hits are more common in it than they were.

SMILES | Insulin prom inh | ROMK mod | HSV augment | Tb hexokinase | Ins promoter up | ROMK retest
O=C(CSc1ccc2ccccc2n1)NCc1ccc2c(c1)OCO2 | . | -5.2* | i | -4 | -0.38 | ?
COc1ccc(/C=N/n2c(SC)nnc2-c2ccccc2)c(OC)c1OC | 29 | 3.4* | i | -20 | 0.38 | 0.08
COc1ccc(/C=C2\SC(c3ccc(C)cc3)=NC2=O)cc1OC | . | . | i | -25 | 0 | .
O=C(CSc1nc2c(sc3ccccc32)c(=O)n1CCc1ccccc1)NCc1ccco1 | -36 | -0.31 | i | 27 | 0.54 | .
Fc1ccccc1NC(=S)N(CCCN1CCOCC1)Cc1cccnc1 | . | -0.32 | i | 0 | -0.04 | .
COc1ccc(-n2c(=O)/c(=C\c3cccs3)s/c2=C(/C#N)C(=O)N2CCN(C)CC2)cc1 | . | -0.018 | i | -14 | 1.1 | .
O=C(NCc1ccco1)C1CC(c2ccc(F)cc2)=NO1 (stereo not given) | . | . | i | -2 | 0.5 | .
CC(=O)NCCc1cc2cc(C)c(C)cc2[nH]c1=O | -55 | . | . | -10 | 0.7 | .
O=C(CCl)N(c1ccccc1)c1ccccc1 | . | -5.4* | i | 1 | -0.55 | 0.053*
COc1ccc(CCn2c(=O)c3cccnc3n(Cc3ccc([N+](=O)[O-])cc3)c2=O)cc1OC | . | 0.84 | i | 8 | . | .
CCOC(=O)Cc1cnc(NC(=O)CSc2nc(N)cc(N)n2)s1 | 25 | 0.18 | i | -3 | 0.08 | .
O=C(NC1CCCCCC1)C1c2ccccc2C(=O)N1Cc1cccnc1 (stereo not given) | 24 | . | i | 6 | 0.38 | .
O=[N+]([O-])c1cc(/C=N/O)ccc1N1CCCC1 | 7 | -3.4* | i | -12 | 0.05 | ?
CC(=O)c1sc(NC(=O)c2cc(=O)c3ccccc3o2)nc1C | . | 2.9* | i | -17 | -1.1 | 0.077
COc1cc2c(cc1OC)CN(c1nc(CN3CCCCC3)nc3sc4c(c13)CCCC4)CC2 | 27 | -2.6* | i | -6 | -1 | 0.064*
CCOc1ccccc1N(CC(=O)N1CCOCC1)S(=O)(=O)c1ccc(SC)cc1 | -388 | -7.4* | i | 6 | -0.27 | 0.034*
CCOC(=O)C1=C(O)C(=O)N(c2ccc(S(N)(=O)=O)cc2)C1c1ccc(Cl)cc1 (stereo not given) | -29 | . | i | -21 | 1.3 | .
O=C(N/N=C/C=C/c1ccccc1)c1n[nH]c2c1CCC2 | 24 | 4* | . | -23 | . | 0.09
COc1ccccc1-c1ccc(/C=C2/C=C(C)OC2=O)o1 | 11 | -1.1 | i | -10 | 0.93 | .
COc1cc(NC(=O)C2CCCN2C(=O)OCc2ccccc2)cc(OC)c1 (stereo not given) | . | -0.24 | i | 3 | 0.15 | .
O=[N+]([O-])c1cc(S(=O)(=O)N2CCCCCC2)ccc1F | . | . | i | 0 | 0.13 | 0.054*
COC(=O)C1CCN(c2cnccn2)CC1 | . | . | i | -4 | 0.77 | 0.078
CCc1ccc(-c2ccc(SCC(=O)Nc3nnc(C)s3)nn2)cc1 | 26 | -0.1 | i | -1 | -0.06 | .
O=C(Nc1cccc(S(=O)(=O)N2CCCCC2)c1)c1ccc2c(=O)n3c(nc2c1)CCCCC3 | . | . | i | -7 | -0.27 | 0.064*
CCOC(=O)N1CCC(=NNC(=O)COc2cccc(C)c2)CC1 | . | . | i | 2 | 1.2 | .
SMILES | Insulin prom inh | ROMK mod | HSV augment | Tb hexokinase | Ins promoter up | ROMK retest
COc1cc(C(C(=O)NC2CCCC2)N(C(=O)Cc2cccs2)C2CC2)cc(OC)c1OC (stereo not given) | . | -0.52 | i | 2 | 0.62 | .
CCCCCCN1C=CC=C/C1=C/C=C(C#N)C#N | -36 | -6.9* | ? | 2 | 1.2 | 0.046*
CCN(CC)C(=O)CSc1nnc(COc2ccccc2)n1N | . | 1.9 | i | 7 | . | .
Cc1nnnn1/C(=C\c1ccccc1)C(=O)OCC(=O)NC(C)(C)C | -26 | -8.2* | i | -4 | 0.67 | 0.043*
Cc1c(NC(=O)CSc2ncccn2)c(=O)n(-c2ccccc2)n1C | . | -0.075 | i | 0 | 0.52 | .
O=C1NC2(CCCCC2)C(=O)N1Cc1cccc(C(F)(F)F)c1 | 25 | -0.31 | i | 3 | . | .
O=S(=O)(Nc1nc2ccccc2nc1Nc1ccc2c(c1)OCCO2)c1cccs1 | 27 | . | i | -9 | -0.11 | ?
Cc1cc(Nc2n[nH]c(N)c2C#N)ccc1F | . | . | i | 1 | -1.4 | .
N#C/C(=C\c1cccc([N+](=O)[O-])c1)C(=O)NCc1ccc(Cl)cc1 | . | -0.067 | i | 1 | -0.29 | .
O=C(O)CCCNC(=O)c1ccccn1 | -64 | 0.28 | i | 4 | 0.6 | .
Cc1ccc(NCc2nnc(SCC(=O)NCc3ccco3)n2CC2CCCO2)cc1Cl (stereo not given) | -24 | -2.8* | i | -3 | . | 0.067*
CC(=O)c1ccc2c(c1)OCCOCCOc1ccccc1OCCOCCO2 | . | . | i | -11 | -0.32 | .
Cc1ccc(C(=O)Nc2ccc(Cl)cc2C)c(Cl)c1 | -14 | -0.043 | i | 7 | -0.1 | .
O=C(CNS(=O)(=O)c1ccc(Br)s1)NC1CCCc2ccccc21 (stereo not given) | 43 | -3.8* | i | 5 | 0.35 | 0.067*
COC(=O)/C(=C/c1c[nH]c2ccccc12)[N+](=O)[O-] | . | -3.8* | i | 1 | 0.38 | 0.062*
COc1ccc(C=O)cc1COc1c(F)c(F)cc(F)c1F | -3 | 3.9* | i | -5 | . | 0.091
CCOCCCNC(=O)Cc1ccc(OC)c(OC)c1 | 54 | . | i | -4 | -0.99 | 0.083
CSS(=O)(=O)c1cccc2cccnc12 | . | . | i | 0 | 0.03 | 0.09
O=C1c2ccccc2S(=O)(=O)N1CC1CC(c2ccccc2)=NO1 (stereo not given) | 27 | 2.1* | i | 2 | 1.3 | 0.068*
Cc1cc(NC(=O)C2CCCN2C(=O)Nc2c(C)cccc2C)ccc1-n1cnnn1 (stereo not given) | 10 | -1.1 | i | 6 | 0.19 | .
O=C1N=C(N2CCOCC2)S/C1=C/c1cccs1 | -9 | . | i | -31 | 1.5 | .
COc1cc(CN2CCNC(=O)C2CC(=O)NCc2csc(C(C)C)n2)cc(OC)c1 (stereo not given) | . | -0.53 | i | 2 | -0.22 | .
COc1cc(CC(=O)OCC(=O)Nc2sccc2C(N)=O)cc(OC)c1OC | 91* | -2.5 | i | -2 | -0.64 | 0.062*
Cc1cc(C)c(C#N)c(Oc2ccc(F)cc2)n1 | 0 | . | i | 1 | -0.27 | 0.083
CCCS(=O)(=O)c1c(S(=O)(=O)CCC)c2ccc(C(N)=O)cn2c1C(=O)OC | -27 | 0.2 | i | -8 | -0.46 | .
O=C(Cn1nc(Cl)nc1Cl)c1cc2ccccc2oc1=O | . | -6.5* | i | -1 | 0.53 | 0.049*
COc1ccc(S(=O)(=O)N2CCC[C@H]2C(=O)NC2=NCCS2)cc1 | -14 | . | i | 2 | -0.08 | 0.071
Cc1ccccc1NC(=O)c1sc(NC(=O)COc2ccccc2)c(C#N)c1C | 17 | . | i | 18 | -0.75 | .
CCOc1cc(C(=O)Nc2ccc(N3CCOCC3)cc2)cc(Br)c1OC | -43 | 3.8* | i | 8 | . | 0.081
